# Screening results deposited in PubChem BioAssay by National Center for Advancing Translational Sciences (NCATS).
# HEK cytotox: Cytotoxic Profiling in HEK 293 Cell Line of Diverse Libraries Using Quantitative High-Throughput Screening; hit rate 6.6% among 94,000; AID 1345083, 2018; HEK 293 viability, ATP luminescence (CellTiter-Glo), 48-72 h; Potency, µM (series often up to 115 µM), inactives show at the highest dose activity change, negative = cytotoxicity, usual class: inhibitors; also: nearly all actives have a fitted effect of over 60% in size
#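 ATP-coupled CellTiter-Glo luminescence served as viability read-out, recorded 10 min after reagent addition at room temperature. HEK 293 cells, 250 cells/well, had been incubated with pintool-transferred compound for 48 or 72 hr at 37 degree Celsius.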
# hNpr1 antagonist: Natriuretic polypeptide receptor (hNpr1) antagonism - Primary qHTS. Atrial natriuretic peptide receptor 1 (Homo sapiens), P16066. HEK293 hNpr1 GloSensor cGMP, ANP-stimulated luminescence. Potency, µM (top dose mostly 46.3 µM), for the others: at the highest dose activity change, negative = inhibition, usual class: inhibitors. hit rate 1.6% among 76,000; calls by dose curve; also: nearly all actives have a fitted effect of over 60% in size
# Target sequence (P16066 whole entry, looked up): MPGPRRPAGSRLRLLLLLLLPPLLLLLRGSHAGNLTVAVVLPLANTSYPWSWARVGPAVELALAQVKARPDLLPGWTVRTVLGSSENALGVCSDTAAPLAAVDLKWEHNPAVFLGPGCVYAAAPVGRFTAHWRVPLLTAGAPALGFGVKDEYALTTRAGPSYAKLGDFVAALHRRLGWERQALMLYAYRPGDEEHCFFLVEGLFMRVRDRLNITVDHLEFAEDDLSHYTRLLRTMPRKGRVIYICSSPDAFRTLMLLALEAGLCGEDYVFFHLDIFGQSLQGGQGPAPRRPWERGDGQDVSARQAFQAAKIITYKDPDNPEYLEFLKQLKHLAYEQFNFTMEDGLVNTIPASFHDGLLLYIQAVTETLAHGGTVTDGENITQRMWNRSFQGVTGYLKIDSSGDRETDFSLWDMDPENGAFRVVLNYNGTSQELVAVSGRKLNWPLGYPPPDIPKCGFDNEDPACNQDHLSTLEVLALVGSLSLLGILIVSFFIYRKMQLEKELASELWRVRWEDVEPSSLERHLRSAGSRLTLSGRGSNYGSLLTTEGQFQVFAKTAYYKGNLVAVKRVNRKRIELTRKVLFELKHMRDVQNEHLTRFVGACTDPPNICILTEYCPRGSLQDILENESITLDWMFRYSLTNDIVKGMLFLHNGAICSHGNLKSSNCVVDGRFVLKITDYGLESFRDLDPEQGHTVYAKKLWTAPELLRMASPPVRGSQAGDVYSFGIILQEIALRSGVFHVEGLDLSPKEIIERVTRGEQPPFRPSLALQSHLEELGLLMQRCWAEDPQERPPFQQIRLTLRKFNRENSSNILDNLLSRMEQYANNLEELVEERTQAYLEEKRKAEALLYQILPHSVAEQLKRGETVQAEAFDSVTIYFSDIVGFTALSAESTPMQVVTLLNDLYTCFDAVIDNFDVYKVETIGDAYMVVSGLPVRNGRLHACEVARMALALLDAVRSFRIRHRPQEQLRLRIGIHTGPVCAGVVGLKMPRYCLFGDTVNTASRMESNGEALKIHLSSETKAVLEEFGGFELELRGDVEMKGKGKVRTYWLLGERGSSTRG
#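 Compound pre-incubated 30 min at room temperature on GloSensor-loaded HEK293 cells stably carrying hNpr1 and the pGS-40F cGMP biosensor. Stimulation uses hNppA at 0.1 nM final; luminescence is taken at baseline and 20 min post-agonist.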
# Luciferase inh: Firefly luciferase inhibition profiling of diverse chemical library using quantitative high-throughput screening; Luciferin 4-monooxygenase (Photinus pyralis), P08659; hit rate 2.5% among 76,000; purified P. pyralis luciferase, luminescence, biochemical; Potency, µM (titrated, usually from 115 µM), usual class: inhibitors; also: nearly all actives have a fitted effect of over 65% in size
#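 Purified 10nM P. pyralis luciferase with 10uM D-luciferin and 10uM ATP in 50mM Tris acetate pH 7.5, 10mM Mg acetate, 0.01% Tween-20, 0.05% BSA. qHTS titration; luminescence read by CCD imager.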
# 3T3 cytotox: Cytotoxic Profiling in NIH 3T3 Cell Line of Diverse Libraries Using Quantitative High-Throughput Screening. Potency, µM (top dose mostly 96.7 µM), for the others: at the top dose activity change, negative = cytotoxicity, hits mostly inhibitors. NIH 3T3 viability, CellTiter-Glo ATP luminescence, 48-72 h. hit rate 4.3% among 94,000; also: nearly all actives have a fitted effect of over 55% in size
#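 ATP-dependent luminescence (CellTiter-Glo) served as the viability signal for NIH 3T3 cells treated with compound for 48 or 72 hr at 37 °C.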
# GPT2 inh: Primary qHTS assay for inhibitors of Glutamate pyruvate transaminase 2 (GPT2) | Alanine aminotransferase 2 (Homo sapiens), Q8TD30 | Recombinant GPT2, coupled pyruvate oxidase/HRP Amplex Red fluorescence | Potency, µM (top dose mostly 57.7 µM), without a hit: top-dose activity change, negative = inhibition, usual class: inhibitors | hit rate 0.25% among 100,000; also: nearly all actives have a fitted effect of over 60% in size
#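 Fluorescence read-out: pyruvate from GPT2 turnover coupled to pyruvate oxidase, HRP and Amplex Red (0.2mM ThPP, 0.2U/mL PO and HRP, 50uM Amplex final). Substrates 250uM a-KG, 2mM L-alanine; enzyme 10ng/uL; 30 min RT.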
# * = called active by the depositor; i = inactive; ? = inconclusive; . = no result shown; [ ] = dose if it differs, or a comment. The list is not random: actives were taken first. Their share in the collection is about 10%. Unless noted, calls follow the shape of the dose curve; as a rule, active = well fitted curve in the direction sought with a large enough effect; inconclusive = small, poorly fitted or top-dose-only effect, or another doubt; inactive = no such curve, though single readings can be large; an effect the other way counts as inactive or inconclusive. % is scaled to controls: 0 for no effect and ±100 for the full control effect; potency is read from the fitted curve at half-maximal effect.
SMILES,HEK cytotox,hNpr1 antagonist,Luciferase inh,3T3 cytotox,GPT2 inh
COc1ccccc1Nc1ccnc(N2CCCC(C(=O)N3CCC(C#N)CC3)C2)n1 (stereo not drawn),?,.,.,?,i
COc1ccc(-c2[nH]nc3ncc(-c4cccnc4)nc23)cc1F,?,-3%[70.6 µM],i,?,-12%[88.5 µM]
C=CCCC(CN1CCCOCC1)Oc1ccc2cccc(OC)c2n1 (stereo not drawn),?,0%,i,?,-3%
COC(=O)[C@@H]1Cc2ncn(C)c2CN1S(=O)(=O)c1ccc2ccccc2c1,-7%[172 µM],0%[70.6 µM],i,79µM*,i
CN(Cc1ccccc1)C(=O)c1ccnc(-c2nnc3ccc(N(C)c4ccccc4)nn23)c1,?,-15%,i,-68%,0%
O=C(NCc1ccc(-c2cnc3c(Oc4ccccc4)nccn23)cc1)c1cccc(O)c1,?,?,i,?,-14%[88.5 µM]
CCc1nc2c(c(-c3ccc(OC)cc3)n1)CCN(Cc1cccc3ccccc13)CC2,?,.,.,?,-5%
Cc1ccc2[nH]c(=O)c(CCC(=O)NC3CCN(Cc4ccccc4)CC3)cc2c1,-27%,10%,i,-7%,i
CC(C)(C)c1cc(C[C@H]2CNCC[C@H]2CC(=O)N2CCC(Cc3ccccc3)CC2)no1,22µM*,3%,i,28µM*,i
O=C(NC1CCN(Cc2cccc(-c3cccs3)c2)CC1)c1ccccc1F,?,.,.,?,-6%
Cc1ccc(C)c(CN2CCC3(CCC(=O)N(CCc4ccncc4)C3)CC2)c1,-15%,0%,i,i,i
COc1ccc(C(=O)Nc2ccc([C@H]3OCC(=O)N(C(C)C)[C@@H]3CO)cc2)cc1OC,-6%[172 µM],-5%[70.6 µM],i,-8%[174 µM],-21%[88.5 µM]
NC(=O)c1ccc(OC2CCN(Cc3ccccn3)C2)nc1 (stereo not drawn),-16%,8%,i,4%,i
COc1ccc(N2C(=O)CSC23CCN(C(=O)Nc2ccc([N+](=O)[O-])cc2)CC3)cc1,25µM*,-4%,i,?,1%
Cc1nn(-c2ccccc2)c2c1C(C1CC1)N(C1CN(C(=O)Cc3cccc(Cl)c3)C1)C2=O (stereo not drawn),25µM*,.,.,?,.
O=C(NCc1cccc(F)c1)C1CCCN(c2nccc(Nc3ccccc3F)n2)C1 (stereo not drawn),?,.,.,28µM*,-13%
COCCNc1ccc2nnc(-c3ccc(OC)cn3)n2n1,0%[172 µM],4%[70.6 µM],i,?,1%[88.5 µM]
CCc1c(C)nc(C)nc1N1CCN(C)C2(CCC(=O)N(CC)CC2)C1 (stereo not drawn),i,0%,i,-12%,-6%
Cc1cc(-c2cc3c(cn2)CN(Cc2ccc4[nH]ccc4c2)CCN3)ccn1,71µM*,?,45µM*,?,-10%[88.5 µM]
C#CCNC(=O)[C@@H]1Cc2cn(Cc3nccn3C)c3cccc(c23)[C@H](CC(C)C)N1,?,2%[70.6 µM],i,?,?
COCCNC(=O)C1CC(=O)N(C2CN(Cc3cccc(F)c3)C2)C1 (stereo not drawn),1%,.,.,-8%,-8%
CC(C)(C)OCC(O)CN1CCC(=O)N(Cc2ccccc2)Cc2cc(F)ccc21 (stereo not drawn),45µM*,.,.,?,.
O=C(NC1CCN(Cc2cccc(-c3ccc(F)cc3F)c2)CC1)C1CCCC1,-17%,.,.,-19%,.
Cc1ccc(C(=O)N2CCN(C3CCN(CCC(C)C)C3=O)CC2)cc1 (stereo not drawn),?,5%,i,-7%,i
COc1ccc(NC(=O)c2cnc3n[nH]c(-c4ccc(OC)cc4C)c3n2)cc1,?,4%[70.6 µM],i,45µM*,i
O=C(NCC1CC1)C1CCCN1Cc1ccc(-c2cncnc2)cc1 (stereo not drawn),i,.,.,-5%,-3%
COCC(=O)N1CCC2(CC1)OC(=O)N(CCOc1ccccc1)C2(C)c1cccnc1 (stereo not drawn),-9%[172 µM],3%[70.6 µM],i,50µM*,-2%[88.5 µM]
CN(Cc1cccnc1)c1nc2c(c(=O)[nH]1)CCN(Cc1ccc(C(F)(F)F)cc1)CC2,32µM*,-17%,i,?,i
